Results from PubChem BioAssay (NCATS).
Inconclusive results are not listed. Active and inactive are the calls of the source. Calls follow the shape of the dose curve; as a rule, active = well fitted curve in the direction sought with a large enough effect; inconclusive = small, poorly fitted or top-dose-only effect, or another doubt; inactive = no such curve, though single readings can be large; an effect the other way counts as inactive or inconclusive. *1 amine or outer side, *2 acyl side, *3 side chain or, on linkers, in order; H or OH if unused. Where a SMILES comes first, the peptide text is derived from it. [ ]: non-standard residue; d: D form. X4 = CC(C)=CCc1cc(C(O)C(N[*:1])C(=O)[*:2])ccc1O

Legend:
[1] = biological target: Glutathione peroxidase 1 (Homo sapiens) (UniProt P07203); test: Primary qHTS Assay for Inhibitors of Recombinant Selenoprotein Glutathione Peroxidase 1 (GPX1) (AID 1845191); also: nearly all actives have a fitted effect of over 65% in size; also: potency is read from the fitted curve at half-maximal effect; as to activity, negative = inhibition: % is scaled to controls: 0 for no effect and ±100 for the full control effect
Procedure, shortened: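 10 nM GPX1 + cpd, 30 min RT; start w/ 1 mM GSH, 0.5 mM cumene hydroperoxide, 0.5 mM NADPH, 100 nM GR, 0.01% BSA; buffer 50 mM Tris-HCl pH 7.5, 2 mM EDTA, 150 mM NaCl; Fl 340/450, 0 & 15 min.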

[2] = biological target: Luciferin 4-monooxygenase (Photinus pyralis) (UniProt P08659); test: Primary firefly luciferase (FLuc) qHTS assay for identification of artifact compounds. (AID 1845220); also: nearly all actives have a fitted effect of over 60% in size;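 as to activity change, negative = inhibition: series mostly up to about 54 µM; plate controls were DMSO vehicle for no effect and no enzyme for full effect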
Procedure, shortened: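 Cell-free, 1536-well qHTS. Buffer pH 7.6 with 0.01% Tween-20 and 0.05% BSA; 10 uM D-luciferin, 10 uM ATP; 10 nM P. pyralis luciferase; luminescence after 5 min.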

[3] = Primary fluorescence-based thiol-reactive (MSTI) qHTS assay for identification of artifact compounds. (AID 1845221); also: nearly all actives have a fitted effect of over 65% in size; also: potency is read from the fitted curve at half-maximal effect;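 as to activity change, negative = thiol reactive: series mostly up to about 54 µM; thiol-reactive compounds lower the probe fluorescence signal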
Procedure, shortened: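 A multi-concentration qHTS design tested compounds against 4 uM MSTI, pH 7.4 phosphate-buffered saline. Plates were protected from light for 1 h at room temperature before imaging fluorescence.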

[4] = system: Nanoluciferase (engineered Oplophorus gracilirostris luciferase); test: Primary Nanoluciferase (NLuc) qHTS assay for identification of artifact compounds. (AID 1845222); also: potency is read from the fitted curve at half-maximal effect;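 as to activity, negative = inhibition: series mostly up to about 54 µM; 0% = DMSO and -100% = no enzyme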
Procedure, shortened: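 Compounds are pinned into diluted (1:55) conditioned medium of NLuc-expressing S16 cells and held 15 min at room temperature protected from light. Nano-Glo substrate follows, and luminescence is read 5 min later.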

[5] = Primary redox qHTS assay for identification of artifact compounds. (AID 1845223);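 also: 0% = DMSO and 100% = reference compound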
Procedure, shortened: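 Amplex Red (25 uM) and HRP (250 mU/mL) in HBSS, with compounds for 15 min, then 250 uM DTT for 30 min, room temperature, dark. Fluorescence 525/598 nm read; normalized to DMSO and 10 uM DA3003; Hill fit.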

Sequence of Glutathione peroxidase 1 (Homo sapiens) (P07203 whole entry, looked up): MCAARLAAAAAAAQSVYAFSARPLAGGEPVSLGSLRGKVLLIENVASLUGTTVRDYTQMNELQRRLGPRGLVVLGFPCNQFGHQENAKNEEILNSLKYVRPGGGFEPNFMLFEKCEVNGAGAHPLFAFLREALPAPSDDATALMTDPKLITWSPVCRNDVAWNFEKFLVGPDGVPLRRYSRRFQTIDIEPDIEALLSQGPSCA

COC(=O)C[C@H]1C(C)(C)[C@H](OC(=O)C(C)C)[C@@]2(O)C(=O)[C@]1(C)C1CC[C@]3(C)C(CC(=O)O[C@H]3c3ccoc3)[C@]13O[C@@H]32 (stereo partly drawn)
inactive: Potency [1] | Potency [2] | Potency [3] | Potency [4] | Potency [5]

O=C(NCc1ccccn1)Nc1nnc(-c2ccco2)o1
inactive: Potency [1] | Potency [2] | Potency [3] | Potency [4] | Potency [5]

C/C=C/C=C/C(O)=C1\C(=O)[C@]2(C)C3C(C(=O)CC/C=C/C)=C(O)C4(C)C1[C@]1(C)O[C@@]4(O)[C@@]3(C)O[C@@]12O
active: Potency [3] 4.62 µM
inactive: Potency [1] | Potency [2] | Potency [4]

CC(=O)C1=CCC2C3CCC4CC(O[C@@H]5O[C@H](CO)[C@@H](O[C@@H]6O[C@@H](C)[C@H](O)[C@@H](O)[C@H]6O)[C@H](O)[C@H]5O[C@@H]5O[C@H](CO)[C@@H](O)[C@H](O)[C@H]5O)CCC4(C)C3CCC12C (stereo partly drawn)
inactive: Potency [1] | Potency [2] | Potency [3] | Potency [4] | Potency [5]

COc1c2cc(c(O)c1OC)-c1cc(ccc1O)CCC(O)CCCC2 (stereo not drawn)
inactive: Potency [1] | Potency [2] | Potency [3] | Potency [4] | Potency [5]

CCCC1(c2ccccc2)NC(=O)N(CC(=O)N(C)Cc2c(F)cccc2Cl)C1=O (stereo not drawn)
inactive: Potency [1] | Potency [2] | Potency [3] | Potency [4] | Potency [5]

C[C@@H]1O[C@@H](O[C@H]2[C@H](O)[C@@H](O)[C@H](OC3CCC4(C)C5CCC(C)(C(CO)OC6OC(CO)C(O)C(O)C6O)CC5=CCC4C3(C)C)O[C@@H]2CO)[C@H](O)[C@H](O)[C@H]1O (stereo partly drawn)
inactive: Potency [1] | Potency [2] | Potency [3] | Potency [4] | Potency [5]

CC(C)=CCc1cc(C(O)C2NC(=O)CNC(=O)C(Cc3c[nH]c4ccccc34)NC(=O)C3CCCN3C(=O)CNC(=O)C(C(C)C)NC(=O)CNC2=O)ccc1O (stereo not drawn) (cyclo(G[X4]GVGPW); configuration not given here)
inactive: Potency [1] | activity change, negative = inhibition [2] -7.99% [at 11.6 µM] | activity change, negative = thiol reactive [3] 158% [at 11.5 µM] | activity, negative = inhibition [4] -5.03% [at 11.6 µM] | redox activity (% of DA3003) [5] 10.2% [at 11.5 µM]

CN(C)C1CCN(C(=O)c2ccc(NC(=O)Nc3ccc(-c4nc(N5CCOCC5)nc(N5CCOCC5)n4)cc3)cc2)CC1
inactive: Potency [1] | Potency [2] | Potency [3] | Potency [4] | Potency [5]

COc1ccc([C@@]2(O)c3c(ccc(CC=C(C)C)c3O)NC(=O)[C@@H]2OC)cc1
inactive: Potency [1] | Potency [2] | Potency [3] | Potency [4] | Potency [5]

Cn1ncnc1COc1nn2c(-c3cc(F)ccc3F)nnc2cc1C(C)(C)C
inactive: Potency [1] | Potency [2] | Potency [3] | Potency [4] | Potency [5]

CC(=O)O[C@@H]1[C@@H](CO)O[C@@](CO)(O[C@H]2O[C@H](COC(=O)/C=C/c3ccccc3)[C@@H](O)[C@H](O)[C@H]2O)[C@H]1O
inactive: Potency [1] | Potency [2] | Potency [4] | Potency [5]
active: Potency [3] 4.62 µM

CCc1c(-c2ccccc2)c(-c2ccccc2)nn1-c1ccccc1-c1cccc(OCC(=O)O)c1
active: Potency [4] 269 nM
inactive: Potency [1] | Potency [2] | Potency [3] | Potency [5]

CC(=O)O[C@@H]1[C@H](O)[C@@H](O[C@@H]2O[C@@H](C)[C@H](O[C@@H]3OC[C@@H](O)[C@H](O[C@@H]4OC[C@@H](O)[C@H](O)[C@H]4O)[C@H]3O)[C@@H](O[C@@H]3O[C@H](CO)[C@@H](O)[C@H](O)[C@H]3O)[C@H]2O)[C@H](OC(=O)[C@]23CCC(C)(C)C[C@H]2C2=CCC4[C@@]5(C)CC[C@H](O[C@@H]6O[C@H](C(=O)O)[C@@H](O)[C@H](O[C@@H]7OC[C@@H](O)[C@H](O)[C@H]7O)[C@H]6O[C@@H]6O[C@H](CO)[C@H](O)[C@H](O)[C@H]6O)[C@@](C)(C=O)C5CC[C@@]4(C)[C@]2(C)CC3)O[C@@H]1C (stereo partly drawn)
inactive: activity, negative = inhibition [1] -4.56% [at 9.52 µM] | activity change, negative = inhibition [2] 3.61% [at 6.45 µM] | activity change, negative = thiol reactive [3] 306% [at 6.41 µM] | activity, negative = inhibition [4] 0% [at 6.45 µM] | redox activity (% of DA3003) [5] -0.0347% [at 6.41 µM]

C=C1C(=O)O[C@@H]2C/C(C)=C\C(=O)/C=C(\C)[C@@H](OC(=O)/C(C)=C\C)[C@H](O)[C@@H]12
inactive: Potency [1] | Potency [2] | Potency [3] | Potency [4] | Potency [5]

Cc1cc(C)c2c(N)c(C(=O)NCc3ccc(Cl)cc3)sc2n1
inactive: Potency [1] | Potency [2] | Potency [3] | Potency [4] | Potency [5]

CO[C@@H](C)Cn1c(=O)n(C)c2cnc3ccc(-c4cncc(C(C)(C)O)c4)cc3c21
inactive: Potency [1] | Potency [2] | Potency [3] | Potency [4] | Potency [5]

CC1(C)CCC2(C(=O)OC3OC(CO)C(O)C(O)C3O)CCC3(C)C(=CCC4C5(C)CCC(O)C(C)(C(=O)O)C5CCC43C)C2C1O (stereo not drawn)
inactive: Potency [1] | Potency [2] | Potency [3] | Potency [4]

CCn1cc(NC(=S)Nc2cc(Cl)ccc2OC)c(C(N)=O)n1
inactive: Potency [1] | Potency [2] | Potency [3] | Potency [4] | Potency [5]

Cc1ccc(-c2ccc3ncc4c(c3n2)n(C2CCN(C(=O)[C@H](C)O)CC2)c(=O)n4C)cn1
active: Potency [1] 22.7 µM
inactive: Potency [2] | Potency [3] | Potency [4] | Potency [5]

Cn1c2ccc(F)cc2c2c(C(=O)N3CCCC3)cn(-c3ccccc3)c(=O)c21
inactive: Potency [2] | Potency [3] | Potency [4] | Potency [5]
active: Potency [1] 18 µM
